Integrin act MD: qHTS for Activators of Integrin-Mediated Alleviation for Muscular Dystrophy | alpha7betagal myoblasts, beta-gal FDG fluorescence, 48 h | Potency, µM (top dose mostly 38.3 µM), hits mostly activators | actives 0.064% (n = 350,000); also: nearly all actives have a fitted effect of over 60% in size
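alpha7betagal+/- myoblasts (passage 13, 250/well) treated 48 h at 37C with compounds at 1:260 dilution of DMSO stock. Lysed, then beta-galactosidase activity read as FDG fluorescence (ex 480/em 540) after 30 min, with pre-read for autofluorescence.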
Anesthetic bind: qHTS Assay for Identification of Novel General Anesthetics | AID 485281, 2010 | Ferritin light chain (Equus caballus), P02791 | actives 0.074% (n = 350,000) | apoferritin/1-aminoanthracene competitive binding, fluorescence | Potency, µM (series often up to 77.5 µM), actives largely listed as inhibitors; also: nearly all actives have a fitted effect of over 20% in size
Target sequence (P02791 2-175 limits assumed): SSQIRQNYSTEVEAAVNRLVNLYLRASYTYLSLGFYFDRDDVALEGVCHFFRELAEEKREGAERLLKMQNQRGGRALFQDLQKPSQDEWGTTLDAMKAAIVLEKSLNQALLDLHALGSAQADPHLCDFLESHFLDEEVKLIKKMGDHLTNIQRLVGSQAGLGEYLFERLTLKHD
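In PBS, apoferritin at 10 uM is loaded with 1-AMA from a 50% saturated solution. After 10 min of compound exposure at ambient temperature, reduced 535 nm fluorescence indicates probe displacement.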
IL-2 act: qHTS of IL-2 Activators; actives 0.065% (n = 360,000); activation, % (series mostly up to about 46 µM); IL-2 activation reporter assay, cell-based qHTS; stimulated with anti-CD3/CD4/CD28 beads; in transgenic mouse T cells; in the data active = activation above about 50%; inconclusive = mostly about 30% to 49%
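Unstimulated transgenic mouse T cells; 60-min compound exposure; bead-based TCR/CD4/CD28 stimulation; 18 h culture, 37 degrees C; dual fluorescence (EGFP, DsRed) plate cytometry.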
PKM2 act: qHTS Assay for Activators of Human Muscle isoform 2 Pyruvate Kinase. Pyruvate kinase PKM (Homo sapiens), P14618. Potency, µM (highest dose often 57.5 µM), actives largely listed as activators. actives 0.34% (n = 260,000). purified PKM2, Kinase-Glo ATP luminescence, activation; response scale: 0% is enzyme alone, no compound; also: nearly all actives have a fitted effect of over 55% in size
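ATP formation by purified human PK-M2, quantified via coupled luciferase luminescence after 1 h at room temperature with 0.1 mM ADP and 0.5 mM PEP final.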
BRCA1 expr act: qHTS Assay to Identify Small Molecule Activators of BRCA1 Expression | MCF7-BRCA1-FFLuc reporter, luminescence, 48 h; response scale: scaled: vehicle 0%, 10 µM genistein 100% | Potency, µM (doses to about 46.1 µM), usual class: activators | actives 1.1% (n = 380,000); also: nearly all actives have a fitted effect of over 80% in size
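Quantitative HTS in MCF7 cells stably reporting BRCA1 expression via firefly luciferase. Compound treatment lasts 48 h at 37 °C in phenol-red free MEM. Activation is expressed relative to genistein at 10 microM and DMSO.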
Numbers stand for hits; [ ] = another dose, or the depositor's remark. Most compounds without a hit are left out; they make up all but 1.3% or so of the library. Unless noted, calls follow the shape of the dose curve; as a rule, active = well fitted curve in the direction sought with a large enough effect; inconclusive = small, poorly fitted or top-dose-only effect, or another doubt; inactive = no such curve, though single readings can be large; an effect the other way counts as inactive or inconclusive.

`Cc1c(/C=N/NC(N)=O)c2ccccn2c1C(=O)c1ccc(F)cc1` gave Integrin act MD inactive, Anesthetic bind inactive, IL-2 act inconclusive, PKM2 act inactive and BRCA1 expr act inactive.
`CSc1c(C#N)c(N)nc2sc(C(=O)c3ccccc3)c(N)c12` gave Integrin act MD inactive, Anesthetic bind inactive, IL-2 act 275.0, PKM2 act inactive and BRCA1 expr act inactive.
`CC(=O)c1cccc(OCc2cc(C(=O)N3C[C@H]4CC[C@H]3C4)no2)c1` gave Integrin act MD inactive, Anesthetic bind inconclusive, IL-2 act inactive and BRCA1 expr act inconclusive.
Screening CCOc1c(Cl)cc(C(=O)N(Cc2ccc(N(C)C)cc2)Cc2ccco2)cc1Cl returned Anesthetic bind inactive.
`C/C(=N/NC(=O)c1cccs1)c1cccc(N)c1` gave Integrin act MD inactive, Anesthetic bind inactive, IL-2 act inactive, PKM2 act inactive and BRCA1 expr act 11µM.
CC(=O)c1ccc(NC(=O)Nc2ccc3c(c2)nc(C)n3C)cc1 was read as Integrin act MD inactive, Anesthetic bind inactive, IL-2 act inactive, PKM2 act inactive and BRCA1 expr act 3.55µM.
`CCOc1ccccc1C(=O)Nc1ccc2nc3c(c(Nc4ccc(OC)c(OC)c4)c2c1)CCCC3` gave Anesthetic bind inactive.
O=C(CSCc1ccccc1)N1CCN(c2ccc(F)cc2)CC1 was read as Integrin act MD inactive, Anesthetic bind inactive, IL-2 act inactive, PKM2 act inactive and BRCA1 expr act inactive.
Screening Cc1cc(Oc2ccc(Cl)cc2Cl)nc(C#N)n1 returned BRCA1 expr act inactive.
CCC1CN(C(=O)Nc2ccc(C)c(F)c2)c2ccccc2S1 (stereo not given) was read as Anesthetic bind inactive.
Screening Cn1c(=O)c2cc(S(=O)(=O)Nc3cccc(F)c3)ccc2n(C)c1=O returned Integrin act MD inactive, Anesthetic bind inactive, IL-2 act inactive, PKM2 act 5.01µM and BRCA1 expr act inactive.
`O=C(COC(=O)c1ccc(O)cc1)c1ccc2c(c1)OCCO2` gave Integrin act MD inactive, IL-2 act inactive and BRCA1 expr act 10µM.
`CN(C)/[N+]([O-])=N/Oc1cc(O/[N+]([O-])=N/N2CCCC2CO)c([N+](=O)[O-])cc1[N+](=O)[O-]` (stereo not given) gave Anesthetic bind inactive.
`COc1ccc2nc(SCC(=O)Nc3cc(C)on3)c(C#N)cc2c1` gave Integrin act MD inconclusive, Anesthetic bind inactive, IL-2 act inactive and BRCA1 expr act inactive.
For CC(C)(C)NC(=O)C(c1ccncc1)N(Cc1ccc(F)cc1)C(=O)c1ccc(-c2ccccc2)[nH]1 (stereo not given) the results were Integrin act MD inactive, Anesthetic bind inconclusive, IL-2 act inactive, PKM2 act 28µM and BRCA1 expr act inactive.
COc1ccc(CNC(=O)C(C#N)c2nc3ccccc3nc2N2CCN(C)CC2)cc1 (stereo not given) was read as Integrin act MD inactive, Anesthetic bind inactive, IL-2 act inactive, PKM2 act inconclusive and BRCA1 expr act inactive.
`CCCc1nnc(NC(=O)c2cccc(OC)c2)s1` gave Integrin act MD inactive, Anesthetic bind inactive, IL-2 act inactive, PKM2 act inactive and BRCA1 expr act 7.08µM.
Screening C=Cc1ccc(Cn2c(C(=O)O)c(CNCc3ccccc3)c3ccc(C)cc32)cc1 returned Anesthetic bind inactive and BRCA1 expr act inactive.
`CCNc1nnc(SCC(=O)c2cc(C)n(C3CC3)c2C)s1` gave Integrin act MD inactive, IL-2 act inactive and BRCA1 expr act inactive.
Screening Cc1ccsc1CCNC(=O)C1CCC(=O)N(CCc2cccc(F)c2)C1 (stereo not given) returned Integrin act MD inactive, Anesthetic bind inactive, IL-2 act inactive, PKM2 act inactive and BRCA1 expr act 7.94µM.
For CCCCN1C(=O)/C(=C2/Sc3ccc(OC)cc3N2CC)SC1=S the results were Integrin act MD inconclusive, Anesthetic bind inactive, IL-2 act 118.4, PKM2 act inactive and BRCA1 expr act inactive.
Screening Cc1cccc2c(/C=C/c3ccc(N(C)C)cc3)ccnc12 returned BRCA1 expr act inactive.
Cc1ccc(NS(=O)(=O)c2ccc3c(c2)oc(=O)n3C)cc1F was read as Integrin act MD inactive, Anesthetic bind inactive, IL-2 act inactive, PKM2 act 4.47µM and BRCA1 expr act inactive.
`O=C(COc1ccccc1F)Nc1ccc(Cl)c(-c2nc3ccccc3[nH]2)c1` gave Anesthetic bind inactive.
Cc1nc(-c2cccc(NC(=O)c3ccc(Br)o3)c2)cs1 was read as Integrin act MD inactive, Anesthetic bind inactive, IL-2 act inactive and BRCA1 expr act inactive.
COc1ccc(/C(N)=N/OC(=O)c2ccco2)cc1OC was read as Integrin act MD inactive, Anesthetic bind inactive, IL-2 act inactive, PKM2 act inactive and BRCA1 expr act 7.94µM.
For CCOC(=O)c1c(-c2ccc(C)o2)csc1NC(=O)CN1CCC(C(N)=O)CC1 the results were Integrin act MD inactive, Anesthetic bind inactive, IL-2 act inactive, PKM2 act 20µM and BRCA1 expr act inactive.
`Cc1cccc(N2CCN(C(=O)Cn3ncc4c3-c3ccccc3OC4)CC2)c1C` gave Anesthetic bind inactive and BRCA1 expr act inactive.
For COc1ccc(-c2cc3ccc(O)cc3oc2=O)cc1 the results were Integrin act MD inactive, Anesthetic bind inactive, IL-2 act inactive and BRCA1 expr act inconclusive.
O=C(Nc1ccc2nc(-c3ccc(Br)o3)[nH]c2c1)c1ccco1 was read as Integrin act MD inactive, Anesthetic bind inactive, IL-2 act inactive, PKM2 act inactive and BRCA1 expr act 6.3µM.
For CCN(CCCCO)c1nc(C)nc2c1c(C)c(C)n2-c1c(C)cc(C)cc1C the results were Anesthetic bind inactive.
`COc1ccccc1CNC(=O)CCC1N=C2c3ccccc3N=C(SCC(=O)Nc3ccc(N(C)C)cc3)N2C1=O` (stereo not given) gave Anesthetic bind inactive.
`O=C(Cc1ccc(Cl)cc1)N1CCc2ccccc2C1` gave Integrin act MD inactive, IL-2 act inactive and BRCA1 expr act 10µM.
For O=C(CNC(=O)c1ccc(F)cc1)OCc1cc(=O)n2nc(C3CC3)sc2n1 the results were Anesthetic bind inactive and BRCA1 expr act inactive.
Cc1n[nH]c(=S)n1/N=C/c1ccc(OCc2ccc(Cl)cc2Cl)cc1 was read as Integrin act MD inactive, Anesthetic bind inconclusive, IL-2 act inactive, PKM2 act inactive and BRCA1 expr act inconclusive.

Compound activity as filed in PubChem.
